4MU fluor – qHTS Assay for Spectroscopic Profiling in 4-MU Spectral Region | compound autofluorescence, 340/450 nm, 4-MU equivalents; hits give high values | max dye-equivalent concentration, M | hit rate 11% among 59,000 | AID 589, 2007; in the data active = max dye-equivalent concentration above about 10 nM; inconclusive = mostly about 1.1 nM to 9.6 nM
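Intrinsic fluorescence at 340/450 nm (ex/em) was read after 15 min at room temperature in pH 8.0, 100 mM Tris. Each compound concentration expressed as 4-MU-equivalent concentration from a six-point 4-MU standard series on each plate.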
AID923 – qHTS Assay for Allosteric/Competitive Inhibitors of Caspase-1: Spectroscopic Profiling in AFC Spectral Region; compound fluorescence, AFC spectral region (405/520 nm); Potency, µM (series often up to 57.5 µM), for inactives: at the highest dose fluorescence increase, actives largely listed as activators; hit rate 1.1% among 75,000; note: potency is the fitted concentration of half-maximal effect; 0% is about no effect
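Compound autofluorescence profiled at 405 nm ex/520 nm em during kinetic caspase 1 run (50 nM enzyme, 5 uM Ac-WEHD-AFC, HEPES pH 7.5, 10 mM DTT). Titration up to 57 uM; baseline from regression intercept, normalized to AFC standard curve.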
A350 fluor – qHTS Assay for Spectroscopic Profiling in A350 Spectral Region; Compound autofluorescence, 340/450 nm, Alexa 350 dye-equivalents; hits give high values; max dye-equivalent concentration, M; hit rate 11% among 59,000; in the data active = max dye-equivalent concentration above about 10 nM; inconclusive = mostly about 1.1 nM to 9.6 nM
HADH2 inh – qHTS Assay for Inhibitors of HADH2 (Hydroxyacyl-Coenzyme A Dehydrogenase, Type II); Potency, µM (top dose mostly 57.1 µM), without a hit: top-dose activity change, negative = inhibition, actives largely listed as inhibitors; AID 886, 2007; recombinant HADH2, NADH fluorescence, beta-hydroxybutyryl-CoA; hit rate 3.4% among 73,000; 3-hydroxyacyl-CoA dehydrogenase type-2 (Homo sapiens), Q99714; note: potency is the fitted concentration of half-maximal effect; % is set by controls: 0 for no effect and ±100 for the full control effect; nearly all actives have a fitted effect of over 60% in size
Target sequence (Q99714 whole entry, looked up, one chain of several): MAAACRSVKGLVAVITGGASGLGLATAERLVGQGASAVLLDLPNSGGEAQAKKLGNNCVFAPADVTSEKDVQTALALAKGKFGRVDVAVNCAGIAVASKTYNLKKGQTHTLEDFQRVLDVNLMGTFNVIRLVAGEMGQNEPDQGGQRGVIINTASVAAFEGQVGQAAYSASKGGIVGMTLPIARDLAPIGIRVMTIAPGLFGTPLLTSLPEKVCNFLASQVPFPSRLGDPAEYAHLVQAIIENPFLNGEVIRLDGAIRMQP
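NADH fluorescence (ex 360/em 450 nm) read every 30 s for 4 min; activity taken as last-minus-first time point difference. Enzyme 20 nM, NAD+ 1 mM, beta-hydroxybutyryl-CoA 90 uM, pH 9.0 Tris buffer.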
HSD17B inhib – qHTS Assay for Inhibitors of HSD17B4, hydroxysteroid (17-beta) dehydrogenase 4 | recombinant HSD17B10, NADH fluorescence kinetic | hit rate 7.6% among 75,000 | 3-hydroxyacyl-CoA dehydrogenase type-2 (Homo sapiens), Q99714 | Potency, µM (titrated, usually from 57.1 µM), for inactives: at the top dose activity change, negative = inhibition, most hits filed as inhibitors;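 note: the protocol describes HADH2 (HSD17B10) and not the HSD17B4 of the title; potency is the fitted concentration of half-maximal effect; % is set by controls: 0 for no effect and ±100 for the full control effect; nearly all actives have a fitted effect of over 70% in size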
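His-tagged E. coli-expressed HADH2 at 20 nM in 100 mM Tris-HCl pH 9.0 with 0.01 % Tween-20, preincubated 15 min with compound at room temperature. Reaction with 1 mM NAD+ and 90 uM beta-hydroxybutyryl coenzyme A; NADH fluorescence (360/450 nm) read kinetically over 4 min, last minus first point.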
PK Bst – Pyruvate Kinase | hit rate 1.2% among 51,000 | purified pyruvate kinase, luminescence ATP production; ribose 5-phosphate activator present at AC10 | AID 361, 2006 | Potency, µM; in the data active = potency below about 11 µM; inconclusive = mostly about 12 µM to 25 µM;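 the screen sought inhibitors and activators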;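 note: potency is the fitted concentration of half-maximal effect; scaled between full activation by ribose 5 phosphate and full inhibition by luteolin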
Active calls of the source: *; i = inactive; ? = inconclusive; . = no result shown; ! = repeats disagree; [ ] = remark or other dose. Rows were chosen to be rich in hits. Some 13% of all compounds tested hit in one or more screens of this group. Unless noted, calls come from the whole dose curve; as a rule, active = well fitted curve in the direction sought with a large enough effect; inconclusive = small, poorly fitted or top-dose-only effect, or another doubt; inactive = no such curve, though single readings can be large; an effect the other way counts as inactive or inconclusive.

SMILES | 4MU fluor | AID923 | A350 fluor | HADH2 inh | HSD17B inhib | PK Bst
O=C1NC(c2cccs2)Nc2ccccc21 (centres undefined) | 1.92e-07M* | . | 2.23e-07M* | . | . | .
CC1CCCCC1NC(=O)CSc1nnc(-c2ccccc2)n1N (centres undefined) | i | 1.5% | i | 5.2% | 0.7% | >57
COc1ccc(OC)c(S(=O)(=O)N(C)CC(=O)Nc2ccccc2OC)c1 | i | 4.0% | i | 15.4% | 6.0% | >57
COCCn1c(=O)[nH]c2cc(C(=O)NC(C)C)ccc2c1=O | 3.44e-08M* | -0.2% | 3.17e-08M* | -3.6% | 31.6µM* | >57
CCN1CCN(C(=O)c2cn(CCOC)c(=O)c3c2c2ccccc2n3C)CC1 | 6.55e-07M* | -0.1% | 6.92e-07M* | ? | 15.8µM* | >57
CC1CCCN(C(=O)CSc2nnc(-c3ccc(S(=O)(=O)N4CCOCC4)cc3)n2C)C1 (centres undefined) | i | 1.3% | i | 9.7% | 25.1µM* | >57
COc1ccc2c(c1)c(=O)oc1cc(OCC(=O)N3CCC(C)CC3)ccc12 | 3.74e-07M* | -0.6% | 3.58e-07M* | 61.7% | 10µM* | >57
CO[C@]1(NC(=O)CSCC#N)C(=O)N2C(C(=O)O)=C(CSc3nnnn3C)CS[C@H]21 | i | -1.7%[25.7 µM] | i | ? | -4.0%[25.6 µM] | .
COc1ccc2[nH]c3c(=O)n(CCCCC(=O)N4CCC(C(N)=O)CC4)c(=S)[nH]c3c2c1 | 4.56e-08M* | 1.0% | 1.04e-08M* | -23.5% | ? | .
Cc1ccccc1-c1c(C)oc2cc(O)ccc2c1=O | . | -2.8% | . | 20µM* | 31.6µM* | .
CN1/C(=C\C(=O)COC(=O)Cn2nnc(-c3ccccc3)n2)C(C)(C)c2ccccc21 | 2.97e-08M* | 0.0% | 3.46e-08M* | -6.3% | 14.4% | >57
O=C1C[C@@H](O)[C@@H](O)[C@H]2[C@@H]3C(=O)N(C[C@@H]4CCCO4)C(=O)[C@@H]3CC[C@H]12 | . | 4.2%[11.5 µM] | . | -1.8%[11.4 µM] | 6.5%[11.4 µM] | .
CC(CCC(=O)O)(c1cc(Br)c(O)c(Br)c1)c1cc(Br)c(O)c(Br)c1 | i | 2.9%[11.5 µM] | i | ? | ? | .
CCOC(=O)c1c(NC(=O)c2ccc(S(=O)(=O)N3CCOCC3)cc2)sc2c1CCN(C)C2 | 1.42e-08M* | 1.8% | 2.54e-08M* | 13.2% | 7.0% | >57
O=C(COc1ccccc1)N(Cc1cc2ccccc2[nH]c1=O)CC1CCCO1 (centres undefined) | i | -1.0% | i | 12.7% | 9.4% | >57
OC(COc1ccc2c(c1)OCO2)CN1CCc2ccccc2C1 (centres undefined) | ? | -1.1% | 1.04e-08M* | -6.3% | -2.9% | >57
COc1ccc(OC(C)C(=O)N2CCN(c3ccccn3)CC2)cc1 (centres undefined) | 2.54e-07M* | 7.6% | 2.64e-07M* | ? | 25.1µM* | >57
Cc1nc(N)nc(C)c1Cc1ccccc1 | ? | 0.5% | ? | -4.8% | -4.5% | >57
COc1ccc(CCN(C)CCCOc2ccc(S(=O)(=O)c3[nH]c4ccccc4c3C(C)C)cc2)cc1OC | . | 0.0% | . | -4.0% | 20.0% | .
CC(=O)OC1CC(O)C(C)(C)C2CC(OC(C)=O)[C@]3(C)C(CC[C@@]4(C)C(c5ccoc5)OC(=O)C5OC534)[C@]12C (some centres undefined) | . | -1.4% | . | . | -11.5% | .
C[C@@H](C(=O)NCc1nc2ccccc2[nH]1)[C@@H]1C[C@@]1(C)[C@@H](NC(=O)OCc1ccccc1)c1ccccc1 | . | 1.3% | . | 8.7% | 11.1% | .
O=C(Oc1ccccc1)N1CCC2(CC1)CN(c1ncccn1)C2 | i | 1.4% | i | 9.6% | 31.6µM* | .
Cc1ccc2[nH]c(=O)c(CN(Cc3ccccc3Cl)C(=O)N3CCOCC3)cc2c1 | ? | 0.9% | ? | 7.5% | ? | >57
Cc1nn(-c2ccccc2)c(N2CCCC2)c1/C=N/n1cnc2scc(-c3ccccc3)c2c1=O | 1.66e-07M* | 1.0% | 2.24e-07M* | ? | 25.1µM* | >57
COc1ccc2cc(CN(CCO)C(=O)c3ccccc3F)c(=O)[nH]c2c1 | ? | 1.8% | ? | -17.1% | 0.3% | >57
SMILES | 4MU fluor | AID923 | A350 fluor | HADH2 inh | HSD17B inhib | PK Bst
Cn1c(C(=O)N2CCCC2)cc2c(=O)n(C)c3ccccc3c21 | . | -0.5% | . | -11.2% | -3.5% | .
O=C(O)c1ccccc1C1c2ccccc2Oc2ccccc21 | ? | -2.7%[11.5 µM] | ? | 20.8%[11.4 µM] | 2.9%[11.4 µM] | .
CC1(C)c2ccccc2N2CC(=O)N(CC(N)=O)C21C (centres undefined) | 1.43e-06M* | -1.0% | 2.03e-06M* | -16.1% | 0.1% | >57
Cc1ccc(-c2c(C#N)c(N)nc3c2CCCCCC3)o1 | . | 3.6% | . | 7.4% | 20µM* | .
COCc1cc(C)nc(N2CCN(c3ccccc3)CC2)c1C#N | . | -0.7% | . | ? | ? | .
CC(=O)[C@@]1(O)Cc2c(O)c3c(c(O)c2[C@H](O[C@H]2C[C@H](N)[C@H](O)[C@H](C)O2)C1)C(=O)c1ccccc1C3=O | ? | 2.9% | 1.47e-08M* | 9.9% | -3.8% | .
C=CCNc1oc(COc2ccc(C)cc2)nc1C#N | . | 0.0% | . | -1.0% | 1.8% | .
CCC(C)C(=O)O[C@H]1C[C@@H](C)C=C2C=C[C@H](C)[C@H](CC[C@@H]3C[C@@H](O)CC(=O)O3)C21 (some centres undefined) | . | -1.2% | . | . | 1.9% | .
Cc1ccccc1-c1cc(N2CCN(C)CC2)ncn1 | i | 0.1% | i | 5.0% | 0.9% | .
Cn1cc(C(=O)N2CCN(C(=O)c3ccco3)CC2)c2c3ccccc3n(C)c2c1=O | 2.93e-07M* | 1.7% | 3.18e-07M* | 14.4% | 31.6µM* | >57
CC(=O)Oc1ccc2c(c1)CCC1C2CC[C@]2(C)C(=O)CCC12 (some centres undefined) | . | -1.2% | . | . | 10.7% | .
Cc1oc2cc(O)ccc2c(=O)c1N1C(=O)c2ccccc2C1=O | . | 2.7% | . | 91.1% | i | .
Cc1ccc(S(=O)(=O)NC(=O)Nc2ccc(Cl)cn2)cc1 | 1.1e-08M* | 3.0% | 1.4e-08M* | -14.8% | -8.8% | >57
Nc1ncnc2oc(-c3ccco3)c(-c3ccco3)c12 | . | 7.8% | . | 5.01µM* | 31.6µM* | .
CCOc1ccccc1N(C(=O)c1snc(C(N)=O)c1N)C(C(=O)NC1CCCC1)c1ccco1 (centres undefined) | 7.35e-08M* | 5.8% | 7.84e-08M* | -6.4% | 10µM* | >57
CSc1nnc(-c2ccc(S(=O)(=O)N3CCCC3)cc2)n1C | i | -0.2% | i | ? | 31.6µM* | >57
CC1CCCCN1CCNC(=O)c1ccc2c(=O)n(CCc3ccccc3)c(=O)[nH]c2c1 (centres undefined) | ? | 1.7% | ? | 26.3% | 4.7% | >57
Cc1cc(CC(=O)O)n(C)c1C(=O)c1ccc(Cl)cc1 | ? | -0.9% | ? | -4.5% | 1.5% | .
Cn1c2ccccc2c2cnn(CC(=O)O)c(=O)c21 | . | 5.5% | . | -29.9% | ? | .
Nc1nc2c(nc(Sc3ccc(Cl)cc3)n2C2OC(CO)C(O)C2O)c(=O)[nH]1 (centres undefined) | . | -1.9% | . | . | -15.8% | .
Cc1ccc(S(=O)(=O)N2CCCN(S(=O)(=O)c3ccc(C(F)(F)F)cc3)CC2)cc1 | i | -1.8% | i | 10.0% | 10.1% | >57

Screening results from PubChem BioAssay.
